Screening data: PubChem, several laboratories
EBI2 block: blocks human EBI2 receptor beta-arrestin signaling | P32249 | EBI2 beta-arrestin recruitment, luminescence, 7a,25-OHC stimulated | inhibition, % at 5 µM | actives 0.81% (n = 360,000) | AID 651636; in the data active means inhibition above about 38%;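 further: enzyme fragment complementation signal reports receptor beta-arrestin coupling in cells; 0% = agonist plus DMSO wells and 100% = wells without agonist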
Target sequence (P32249 whole entry, looked up, the tested form may be a part): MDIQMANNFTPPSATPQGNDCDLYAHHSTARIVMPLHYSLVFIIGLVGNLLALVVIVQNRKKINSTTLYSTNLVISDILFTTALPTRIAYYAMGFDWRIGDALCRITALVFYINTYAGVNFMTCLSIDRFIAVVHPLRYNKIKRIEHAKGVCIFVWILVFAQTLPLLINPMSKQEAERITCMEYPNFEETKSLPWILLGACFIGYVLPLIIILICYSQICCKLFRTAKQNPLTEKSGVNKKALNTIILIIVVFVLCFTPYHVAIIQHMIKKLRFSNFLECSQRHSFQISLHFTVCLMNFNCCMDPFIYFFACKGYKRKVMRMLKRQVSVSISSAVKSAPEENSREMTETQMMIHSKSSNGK
TIM10 inh: TIM10 yeast growth inhibition. S. cerevisiae TIM10 strain growth, BacTiter-Glo luminescence, 24 h. inhibition, % at 10 µM. actives 1.4% (n = 330,000). AID 463195;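 active means inhibition of 40% or more at the single tested concentration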;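 further: wild-type TIM10 isogenic control strain grown at permissive 25 °C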
PfHsp90 set2: reduces growth (ATP signal) of yeast expressing P. falciparum Hsp90 | AID 504621 | actives 0.32% (n = 310,000) | inhibition, % at 9.4 µM | S. cerevisiae expressing PfHsp90, BacTiter-Glo ATP, 48 h; yeast lacking PDR1 and PDR3 efflux regulators;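 active means every replicate shows inhibition above about 80%, whatever the replicate mean, limit read from the data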;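 further: 0% = DMSO neutral controls and 100% = 20 µM radicicol positive controls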
SKKanGAS inh: SKKanGAS growth inhibition | AID 1662 | inhibition, % at 7.5 µM | actives 1.3% (n = 300,000) | S. pyogenes SKKanGAS, kanamycin growth, BacTiter-Glo, 6 h;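 active means mean replicate score, as percent of positive control median, at least 50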;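 further: strain carries kanamycin resistance gene driven by streptokinase promoter and grows in 40 µg/ml kanamycin; loss of luminescence reflects streptokinase promoter inhibition or plain growth inhibition; 0% = median of DMSO wells and 100% = positive control at its reference dose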
tim10-1 inh: growth inhibitors of tim10-1 mutant yeast | S. cerevisiae tim10-1 ts strain growth, BacTiter-Glo, 24 h | inhibition, % at 20 µM | actives 2.2% (n = 330,000) | AID 463190;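 active means inhibition of at least 40%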;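 further: mutant grown at 25 °C; 0% = DMSO wells with yeast and 100% = wells holding no yeast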
tim23-1 inh: tim23-1 yeast growth inhibition | S. cerevisiae tim23-1 growth, BacTiter-Glo luminescence, 24 h | inhibition, % at 20 µM | actives 1.3% (n = 330,000) | AID 463212;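 active means growth inhibition of the mutant yeast at or above 50%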;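 further: temperature-sensitive mutant grown at 25 °C; plate controls were DMSO-treated mutant yeast for no effect and medium wells lacking yeast for full effect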
TIM10 conf: confirmation of TIM10 yeast growth inhibitors | shares compounds with TIM10 inh | S. cerevisiae tim10 strain growth, BacTiter-Glo luminescence, 24 h | inhibition, % at 10 µM | actives 63% (n = 4,600) | AID 463215;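 active means inhibition of yeast growth at or above a set limit in either of two replicates at 10 µM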;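 further: this counterscreen used the strain with wild-type TIM10; 0% = yeast with DMSO and 100% = medium wells lacking yeast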
Active calls of the source: *; · = not tested or not shown. This is a sample that favours compounds with a hit; in the whole collection about 4.7% have one here.

SMILES | EBI2 block | TIM10 inh | PfHsp90 set2 | SKKanGAS inh | tim10-1 inh | tim23-1 inh | TIM10 conf
C[C@@H](c1ccccc1)N1C[C@@H](COCc2ccccc2)Oc2cc(N3CC[C@@H](N(C)C)C3)ccc2S1(=O)=O | 7 | · | · | · | · | · | ·
CN1/C(=C\C(=O)c2ccccc2Cl)c2ccccc2CC1(C)C | -14 | 28 | 16 | 12 | 36 | 44 | ·
S=C(Nc1ccccc1Oc1ccccc1)NC1CCCC1 | -14 | 41* | 13 | 15 | 24 | 37 | 20
Cc1ccc(CN2CCN(C/C(Cl)=C/c3ccccc3)CC2CCO)o1 (configuration not stated) | -2 | 9 | -5 | 7 | 14 | 21 | ·
Nc1nnn(CC(=O)N/N=C/c2ccc(Cl)cc2Cl)n1 | -4 | 3 | -14 | -1 | -7 | -12 | ·
O=C(Nc1cccc(F)c1)C1CCCN(c2cnccn2)C1 (configuration not stated) | 2 | -6 | -3 | -1 | 9 | 6 | ·
Cc1cc(NC(=O)NC(C(F)(F)F)C(F)(F)F)no1 | 0 | -5 | · | 2 | -4 | 7 | ·
Cc1ccc(S(=O)(=O)Nc2cccc(C(=O)NCCCN3CCCC3=O)c2)cc1F | -16 | -5 | 14 | 4 | -23 | -33 | ·
O=C(Nc1ccc(Oc2ccc3ccccc3c2)cc1)c1ccco1 | 22 | 43* | -14 | 24 | 26 | 34 | 36*
COc1ccc(CN2CCC(Oc3cc(C(=O)NC4CC4)ccc3OC)CC2)c(O)c1 | -1 | 83* | 2 | -2 | -10 | 0 | 0
Cc1ccc(C(=O)NNC(=S)NC(=O)c2ccc(Cl)cc2)cc1 | 3 | 48* | -8 | 100* | 38 | 36 | 31*
O=C(N/N=C/c1ccc(Br)o1)c1ccc2c(c1)OCCO2 | -6 | 56* | 21 | -2 | 5 | 37 | 63*
CC(OC(=O)CNS(=O)(=O)c1ccc2ccccc2c1)C(=O)N(C)c1ccccc1 (configuration not stated) | -6 | 16 | 0 | -7 | 21 | 24 | ·
Cc1cc(C(=O)N2CCN(c3ccc([N+](=O)[O-])cc3)CC2)co1 | -6 | 0 | · | 12 | 19 | 16 | ·
O=C(c1c(Cl)nc2sccn12)N(C(=O)c1c(Cl)nc2sccn12)c1ccc(Cl)cn1 | 7 | 42* | 0 | -6 | 27 | 48 | 22
CC1=NN(c2ccc(C)cc2)C(=O)/C1=C\C=C\c1ccccc1 | -6 | 17 | 2 | -10 | 32 | 16 | ·
COc1ccc(C(=O)NCCc2nnc(SCC(=O)Nc3ccccc3C(C)C)n2C)cc1 | 7 | -11 | 6 | -3 | 15 | 24 | ·
O=C1CC(N2CCC(c3nc4ccccc4o3)CC2)C(=O)N1c1ccc(Cl)c(C(F)(F)F)c1 (configuration not stated) | 6 | 43* | 104* | 10 | 6 | 37 | 27
O=C(Nc1ccc2nc(-c3ccco3)[nH]c2c1)c1ccco1 | -8 | 54* | · | 3 | 17 | 41 | 37*
O=C(Nc1ccc(C2CC2(Cl)Cl)cc1)c1ccccc1Br (configuration not stated) | 13 | 41* | 9 | -1 | 32 | 42 | 19
Clc1c(-c2ccccc2)nc2ccccn12 | -3 | 97* | 4 | -6 | 2 | 6 | 6
CCn1c(C)cc(/C=C2/SC(=S)NC2=O)c1C | -13 | 44* | 1 | 11 | 35 | 47 | -7
Oc1ccc(Cl)cc1N=Nc1ccccc1 | -4 | -2 | 7 | 9 | 4 | 1 | ·
C[C@H]1CN([C@@H](C)CO)C(=O)CCCn2nncc2CO[C@H]1CN(C)S(=O)(=O)c1ccccc1 | -5 | · | · | · | · | · | ·
COc1ccccc1-c1coc2cc(O)cc(O)c2c1=O | 7 | 42* | 1 | 12 | 32 | 41 | 23
CC(Sc1nc(N)c2c3c(sc2n1)CSC(C)(C)C3)C(=O)Nc1ccccc1 (configuration not stated) | 9 | 47* | 10 | 22 | 36 | 39 | -35
CC(C)c1ccc(CC(=O)N2CCC2(C)C(=O)NCCC#N)cc1 (configuration not stated) | -7 | · | · | · | · | · | ·
CCN(CC)S(=O)(=O)c1ccc(/C=C/C(=O)Nc2cccc(F)c2)cc1 | 15 | 59* | -4 | 5 | 39 | 28 | -13
